TRPM1 prom inh: inhibitors of MITF-dependent TRPM1 promoter reporter, primary screen, cell-based, SK-MEL-5, single point, luciferase; SK-MEL-5 TRPM1 promoter luciferase, 24 h; inhibition, % at 12.5 µM; 330,000 compounds, 0.83% hits; AID 488899, 2010;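 active means mean inhibition across replicates of 60% or more, whatever share of single replicates reaches that level; inconclusive means some that reach 60%, reason not given; inactive means mean inhibition across replicates below 60%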
esBAF inh: Bmi1 luciferase reporter increase in mESCs, primary screen, esBAF inhibitor project, mouse ES cells, Bmi1 luciferase knock-in, single point. 24 h; 100% = twice the neutral-well signal. reporter increase, % at 12.5 µM. 350,000 compounds, 2% hits. AID 602393, 2012; in the data active means activation above about 40%; inconclusive means no clear call, values can overlap the other calls;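 further: 0% = median of the plate's neutral control wells and 100% = double that signal; a rise in the Bmi1 reporter signal indicates esBAF inhibition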
Wnt act: Wnt/beta-catenin pathway activators, primary screen, cell-based, plate reader, single point; Wnt/beta-catenin reporter cell assay, activator; activation, % at 9.35 µM; 300,000 compounds, 1.2% hits; in the data active means activation above about 30%, passing the limit was not always enough; inconclusive means no clear call, values can overlap the other calls;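 further: 0% = neutral control wells and 100% = positive control wells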
C2C12 statin: suppressors of statin myotoxicity in C2C12 myotubes, primary screen, cell-based, single point, plate reader | C2C12 myotubes + simvastatin, ATP luminescence, 48 h; scaled: DMSO 0, geranylgeraniol control 100 | rescue of ATP level, % at 7.49 µM | 330,000 compounds, 0.78% hits;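 active means mean ATP rescue above about 67%, or every replicate alone reaching that limit, limit read from the data, passing the limit was not always enough; inconclusive means no clear call, values can overlap the other calls; inactive means mean under the limit and some replicate under it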;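 further: myotubes were challenged with 10 µM simvastatin during compound exposure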
MITF act: activators of MITF-driven TRPM1 promoter reporter, primary screen, cell-based, SK-MEL-5, luciferase, single point; 300,000 compounds, 0.75% hits; SK-MEL-5 TRPM1-promoter luciferase, 24 h; % of positive control, neutral wells = 0; activation, % at 12.5 µM;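 active means mean activation of at least 80% with every replicate also reaching 80%; inconclusive means mean reaches 80% but some replicate falls short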;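 further: 0% = neutral control wells and 100% = parthenolide positive control wells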
LMP1 NFkB inh: EBV LMP1-driven NF-kappaB luciferase reporter inhibitors, primary screen, cell-based, luminescence, single point; AID 504558, 2011; 350,000 compounds, 0.69% hits; LMP1-induced NF-kappaB luciferase reporter cells; inhibition, % at 12.5 µM; in the data active means inhibition above about 41%; inconclusive means no clear call, values can overlap the other calls;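 further: 0% = neutral control wells and 100% = reference inhibitor control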
* marks the source's active call; other numbers are inactive results; ? = inconclusive; / = not tested or not shown. Rows were chosen to be rich in hits. Some 4% of all compounds tested hit in one or more screens of this group.

SMILES	TRPM1 prom inh	esBAF inh	Wnt act	C2C12 statin	MITF act	LMP1 NFkB inh
CCCc1nn(C)c(C(=O)Nc2ccc(CC)cc2)c1Cl	-7.8	/	/	/	8.4	2.2
O=C(Nc1ccc(NC(=O)C2CC2)nc1)c1cnccn1	-2.8	12.4	48.6*	0.0	5.9	-0.1
CCN1C(=O)C(=O)N(CC(=O)c2cc(C)n(C3CC3)c2C)C1=O	-44.9	?	-2.4	-5.3	45.8	-7.4
Cc1ccc(C)c(OCCn2nnc3ccccc32)c1	-12.5	18.0	0.4	2.6	/	-16.3
O=C(c1cccc(Br)c1)c1coc2ccc(O)cc12	-83.7	69.9*	-3.7	-6.5	90.4*	0.1
COc1cccc(NC(=S)Nc2ccc(F)cc2)c1	3.2	6.4	40.6*	-11.1	-1.2	-5.4
Cc1ccsc1/C=C/c1ccc2ccccc2n1	13.8	-75.3	-1.9	/	-14.7	69.6*
CC1CC(c2ccccc2)n2nc(N3C(=O)c4ccccc4C3=O)nc2N1 (configuration not stated)	12.5	-2.8	-0.5	100.8*	-10.1	3.1
CCN(CC)C(=O)C1CCCN(c2ccc([N+](=O)[O-])cc2[N+](=O)[O-])C1 (configuration not stated)	17.4	/	-1.1	/	-15.0	52.4*
c1ccc2c(c1)oc1c(Nc3ccc4c(c3)OCO4)ncnc12	-38.7	43.7*	33.5*	/	41.8	-35.1
CC(=O)NCc1ccc(S(=O)(=O)N/N=C/c2ccccc2)cc1	-0.2	/	0.4	/	-0.4	5.3
Cn1c(=N)n(CC(=O)C(C)(C)C)c2ccccc21	-28.9	50.6*	-2.4	-1.4	28.7	-12.2
Cc1cc(Cl)c2oc(C(=O)N(C)Cc3ccon3)c(C)c2c1	-49.0	71.5*	22.3	-7.3	46.2	-21.4
O=C(c1ccncc1)N1CCN(C(=O)c2cccc3ccccc23)CC1	20.0	7.0	-3.1	6.7	-19.2	-5.1
CCN(CC(=O)NCc1ccc(Cl)cc1)C(=O)c1cnc(Cl)c(Cl)c1	6.9	-1.4	-3.3	-1.9	-6.4	-5.1
COCCn1c(C)cc(C(=O)CSc2nnc3ccccn23)c1C	58.8	-71.7	-3.3	-3.9	-58.3	49.7*
CCC1CCC(NC(=O)Nc2cccc(OC)c2)CC1 (configuration not stated)	-73.1	82.6*	57.2*	-5.0	?	-47.5
C[C@@H]1CCCCO[C@@H](CN(C)Cc2ccc(C(F)(F)F)cc2)[C@@H](C)CN([C@@H](C)CO)C(=O)c2cc(NC(=O)CCC(F)(F)F)ccc2O1	/	-2.8	/	83.2*	/	/
CC1(C(=O)NNC(=O)c2ccc([N+](=O)[O-])cc2)CC1(Br)Br (configuration not stated)	11.3	-7.6	-1.8	10.3	-10.5	3.5
O=C1CCCC2=C1C1(CCCCC1)N=C(Nc1nc3ccccc3o1)N2	22.1	/	4.9	/	/	-72.5
Cn1c(=O)[nH]c(=O)c2c1nc(CN1CCOCC1)n2CCc1ccccc1	3.7	-0.5	/	2.5	-2.6	5.0
COc1cc2cc(C(=O)Nc3ccc4c(c3)OCCO4)[nH]c2cc1OC	14.1	-38.8	-7.5	-9.6	-12.3	45.0*
O=C(CSc1nccn1Cc1ccccc1)Nc1ccccc1	-11.3	15.3	0.8	2.3	15.0	-10.8
Cn1c(=O)c2c(ncn2CC(=O)OCC(=O)NCc2ccccc2Cl)n(C)c1=O	-0.7	/	36.3*	/	1.5	-3.7
Cc1ccc(NC(=O)N2CCCCCC2)cc1C	-34.2	51.6*	27.4	-6.9	36.2	-20.6
COCCCNC(=O)c1ccc2nc(Cc3ccc(OC)cc3)oc2c1	-39.4	70.6*	8.1	1.2	39.9	-35.2
CCC(=O)Nc1cccc(C(=O)c2ccccc2)c1	-16.6	8.8	/	0.1	16.6	-8.7
Cc1ccc(NC(=O)CN2C(=O)CCSc3ccc(S(=O)(=O)N4CCCC4)cc32)cc1	-13.6	0.3	0.4	-6.5	11.9	8.9
COc1ccc2sc(NC(=O)NC(=O)c3c(Cl)cccc3Cl)nc2c1	-12.4	/	2.4	/	/	2.3
O=C1OCCC1Sc1nc2cc(Cl)ccc2s1 (configuration not stated)	-5.1	-6.4	1.8	10.3	6.0	2.3
